PGC1a acetyl inh – inhibitors of PGC1a acetylation signal, primary screen, cell-based, U2OS, AlphaScreen, inhibitor mode | AlphaScreen anti-acetyl-lysine; with virally co-expressed GCN5 acetyltransferase | inhibition, % at 15.6 µM | 350,000 tested, 0.17% active | AID 651687, 2012;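 active = every replicate shows inhibition of at least 40%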
LGR2 antag – inhibitors of bursicon-induced LGR2 CRE-luciferase signal, primary screen, cell-based, HEK293, CRE-luciferase reporter, bursicon stimulation; Drosophila bursicon receptor LGR2 (rickets); bursicon-stimulated, 4 h; inhibition, % at 9.99 µM; 380,000 tested, 0.35% active; AID 720647, 2013;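 active = drop in luminescence signal, shown as inhibition above about 50% in the replicate tests, limit read from the data, passing the limit was not always enough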;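 note: agonist challenge used bursicon conditioned medium at about half maximal strength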
rRNA inh HTS – reduced GFP signal of wild-type E. coli, primary screen, bacterial rRNA inhibitor project, GFP/RFP fluorescence, OD600, single point. E. coli WT GFP vs humanized-ribosome RFP mutants, 24 h; hits give low values; DMSO median 0, no signal -100. GFP signal change (wild-type ribosome), % (no concentration beside the values). 350,000 tested, 1.6% active. AID 720706, 2013;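 active = significant combined selectivity score with lowered wild-type GFP, culture density cut under 30%, mutant RFP and density less affected; inactive = any of these conditions unmet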
EWS-Fli block – EWS/Fli-driven NR0B1 reporter inhibitors, primary screen, A673 cells, NR0B1 luciferase, luminescence, MLPCN library. viability-normalised. inhibition, % at 12.6 µM. 350,000 tested, 0.67% active. AID 651661, 2012;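 active = mean inhibition of at least 50% after viability correction, with every replicate also passing that limit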;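 note: firefly luciferase signal divided by Alamar Blue viability fluorescence both relative to DMSO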
SIRT5 inh – SIRT5 desuccinylase inhibitors, primary screen, biochemical, fluorescence imaging, single point, set 5. Purified SirT5, succinyl-peptide AMC, trypsin-coupled fluorescence. inhibition, % at 15 µM. 330,000 tested, 1.1% active; in the data active = inhibition above about 15%
Target sequence (Q9NXA8 whole entry, looked up): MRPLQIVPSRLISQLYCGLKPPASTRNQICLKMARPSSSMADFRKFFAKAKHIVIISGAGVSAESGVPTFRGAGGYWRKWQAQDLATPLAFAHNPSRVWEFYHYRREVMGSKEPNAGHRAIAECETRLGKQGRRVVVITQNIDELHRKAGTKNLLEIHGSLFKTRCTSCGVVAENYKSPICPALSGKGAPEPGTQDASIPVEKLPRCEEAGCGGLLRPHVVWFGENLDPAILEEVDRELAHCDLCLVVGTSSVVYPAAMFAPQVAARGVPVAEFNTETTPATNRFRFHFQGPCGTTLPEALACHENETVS
PAX8 inh HTS – inhibitors of PAX8-driven TPO luciferase reporter, primary screen, RMG-I cells, single concentration | SteadyGlo, 24 h | inhibition, % at 12.6 µM | 360,000 tested, 1.2% active | AID 652154, 2013;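 active = mean replicate inhibition at least 60% with every replicate also reaching 60%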;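 note: luciferase light reporting Pax8 driven TPO promoter activity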
DNA binding – DNA binders by acridine orange displacement, dose response, counter-screen for EWS/Fli inhibitor project, biochemical, fluorescence polarization, cherry-pick | shares compounds with EWS-Fli block | salmon sperm DNA acridine orange fluorescence polarization | AC35, µM (top dose mostly 68 µM) | 640 tested, 2% active | AID 720586, 2013;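 active = fitted curve reaches a 35% signal fall AC35 below twice the sample's top valid tested dose, actives reach about 48 µM in these data; inactive = the rest, including activity in the rising direction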;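 note: lower polarization ratio signals compound binding to DNA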
COX5a expr inh – inhibitors of PGC-1a-driven COX5a expression, dose response, cell-based, C2C12 myotubes, RT-qPCR, cherry-picked samples; AID 743461, 2014; C2C12 myotubes PGC-1a adenovirus; shares compounds with PGC1a acetyl inh; 45 tested, under 10 active; maximal activity, %;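 active = fitted dose curve reaching 40% activity at or below the highest valid dose tested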
AID743468 – change in PGC-1a target gene PDK4 expression, dose response, C2C12 myotubes, RT-qPCR, cherry-pick | shares compounds with PGC1a acetyl inh | PGC-1a adenovirus, PDK4 mRNA qPCR | PDK4 expression increase, % at 19.5 µM | 45 tested, under 10 active | AID 743468, 2014;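 active = fitted curve reaching a 40% PDK4 expression rise at or below the top valid tested dose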
AID977621 – growth inhibition of wild-type GFP E. coli, dose response, H69 mutant RFP, cherry-pick; shares compounds with rRNA inh HTS; E. coli wild-type GFP strain growth, fluorescence, 24 h; activity change, negative = inhibition at 50 µM; 1,900 tested, under 10 active;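 active = Wild-type ribosome reporter drop at least double the humanized mutant ribosome reporter drop, growth loss under a set limit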;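 note: wild-type GFP and H69 mutant RFP strains grown together 50/50 in each well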
Of the large screens only hits and unclear results are named; the others gave an inactive call (follow-up assays come after a bar, where shown). A selection: hits, their analogues and other compounds. The true share with any hit is near 3.4%.

Cc1ccc(NC(=O)CCN2CCN(CCO)CC2)cc1	none
COc1ccccc1C#Cc1ccc([C@H]2[C@H](C#N)N(C(=O)C3CCCC3)[C@H]2CO)cc1	PGC1a acetyl inh 65, LGR2 antag 80, PAX8 inh HTS 107 | COX5a expr inh inactive | AID743468 inactive
O=C(C[C@@H]1C[C@@H]2c3cc(NC(=O)CC4CC4)ccc3O[C@@H]2[C@@H](CO)O1)NCc1ccccc1F	none (no result: PAX8 inh HTS)
C[C@@H]1CCCCO[C@@H](CN(C)C(=O)Cc2ccccc2)[C@@H](C)CN([C@@H](C)CO)C(=O)c2cc(NS(=O)(=O)c3ccc(F)cc3)ccc2O1	EWS-Fli block 64 (no result: SIRT5 inh) | DNA binding inactive
CCN(CC(=O)NCc1ccc(Cl)cc1)C(=O)CSCC(=O)Nc1ccc(C)cc1	none | COX5a expr inh inactive | AID743468 inactive
CCOC(=O)/C(C(N)=NC)=C(\O)c1ccccc1	none (no result: LGR2 antag, rRNA inh HTS, EWS-Fli block, SIRT5 inh, PAX8 inh HTS)
COc1ccc(NS(=O)(=O)c2cc(NC(=O)CNC(=O)c3cccc(OC)c3)ccc2C)cc1	rRNA inh HTS -25, EWS-Fli block 63 | DNA binding inactive | AID977621 inactive
Cc1ccccc1N=Nc1c(O)n(C)c2ccccc12	EWS-Fli block 60 | DNA binding inactive
COc1ccccc1CNC(=O)C[C@@H]1CC[C@H]2[C@@H](COC[C@H](O)CN2C(=O)Nc2ccc(C(F)(F)F)cc2)O1	EWS-Fli block 70 | DNA binding inactive
O=C(C[C@H]1CC[C@H](NC(=O)c2ccccc2)[C@H](CO)O1)NCc1ccncn1	none
CNC(=O)C[C@H]1C(=O)N(CCc2ccccc2)C[C@@H]1c1ccc(OC)cc1	none
C#CCN(C[C@@H]1[C@@H](OC(=O)NCCCCCC)[C@@H](OC(=O)NCCCCCC)Cn2c(=O)ccc(=O)n21)S(=O)(=O)c1ccc(C)cc1	PGC1a acetyl inh 92, LGR2 antag inconclusive, EWS-Fli block 67, PAX8 inh HTS 113 | COX5a expr inh inactive | AID743468 88
Cc1cccc(-c2ccc([C@@H]3[C@H](CO)N4C(=O)CN(C(=O)c5ccccc5)C[C@@H]34)cc2)c1	none
CN(C)c1ccc(C=c2c3ccccc3n3c2c2c([n+]3C)CCCC2)cc1	LGR2 antag 32, EWS-Fli block 53, PAX8 inh HTS 91 | DNA binding 6.5µM
CC(C)NC(=O)NCC[C@@H]1CC[C@H](NS(=O)(=O)c2ccc(-c3ccccc3)cc2)[C@@H](CO)O1	none
C[C@@H]1CN([C@@H](C)CO)C(=O)Cc2cc(NC(=O)Cn3cnnn3)ccc2O[C@@H]1CN(C)Cc1ccc(Oc2ccccc2)cc1	EWS-Fli block 70 | DNA binding inactive
COC(=O)C[C@@H]1CC[C@@H]2[C@H](COc3ccc(NC(=O)Nc4ccc(C#N)cc4)cc3C(=O)N2C)O1	EWS-Fli block 53 | DNA binding inactive
COC(=O)C[C@@H]1CC[C@@H]2[C@H](COc3ccc(NC(=O)c4cccc(Cl)c4)cc3C(=O)N2C)O1	EWS-Fli block 69 (no result: PGC1a acetyl inh) | DNA binding inactive
C[C@@H]1CCCCO[C@H](CN(C)Cc2ccc(C(=O)Nc3ccccc3N)cc2)[C@@H](C)CN([C@H](C)CO)C(=O)c2cc(NS(=O)(=O)c3ccc(Cl)cc3)ccc2O1	EWS-Fli block 61 | DNA binding inactive
O=C(O)c1ccccc1Nc1cc(Cl)c2nonc2c1[N+](=O)[O-]	rRNA inh HTS -20.3 | AID977621 inconclusive
Cc1ccc(S(=O)(=O)N(C)C[C@@H]2Oc3cc(C#Cc4ccncc4)ccc3S(=O)(=O)N([C@H](C)CO)C[C@H]2C)cc1	PGC1a acetyl inh inconclusive, SIRT5 inh 16, PAX8 inh HTS 106 | COX5a expr inh inactive | AID743468 inactive
COc1ccc(NC(=O)CN(c2cccc(F)c2)S(C)(=O)=O)cc1OC	none (no result: LGR2 antag, rRNA inh HTS, EWS-Fli block, SIRT5 inh, PAX8 inh HTS)
O=C(Nc1cccc(Oc2ccc3c(c2)C(=O)NC3=O)c1)c1cccs1	rRNA inh HTS -30, EWS-Fli block 74 (no result: PGC1a acetyl inh) | DNA binding inactive | AID977621 inactive
COc1ccc(/C=N/NC(=O)c2cccc(C(=O)N/N=C/c3ccc(OC)c(OC)c3)n2)cc1OC	none
COc1ccc2c3c(n(C)c2c1)[C@@H](CO)N(C(=O)Nc1ccc(F)cc1)CC31CCN(S(=O)(=O)c2cn(C)cn2)CC1	none (no result: PGC1a acetyl inh, PAX8 inh HTS)
O=C(N[C@H]1C[C@@H]2O[C@@H](CO)CC[C@@H]2O[C@@H]1CCc1ccc(C#CC2CC2)cc1)c1cccc(F)c1	none (no result: LGR2 antag, rRNA inh HTS)
C[C@H](O)C#Cc1cnc2c(c1)C(=O)N([C@H](C)CO)C[C@@H](C)[C@@H](CN(C)C(=O)c1ccncc1)O2	none (no result: PAX8 inh HTS)
C[C@@H]1CN([C@@H](C)CO)C(=O)c2cc(NC(=O)Nc3ccc(C(F)(F)F)cc3)ccc2O[C@@H](C)CCCCO[C@H]1CN(C)CC1CCCCC1	none (no result: LGR2 antag)
COc1ccc(C(=O)Nc2cccc(NC(=O)c3ccc(OC)c(OC)c3)n2)cc1OC	PGC1a acetyl inh 61 | COX5a expr inh inactive | AID743468 44
